# MK inhibit: S. pneumoniae mevalonate kinase inhibition; purified MK, PK/LDH-coupled NADH absorbance 340 nm; inhibition, % at 10 µM; 65,000 tested, 0.48% active; AID 555;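 active = ranked among the strongest by inhibition in the single 10 µM screen, a fixed top-ranked set picked for dose follow-up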
# Abs 340nm: compound absorbs light at 340 nm | compound absorbance at 340 nm, fold over control | fold change at 10 µM | 65,000 tested, under 10 active | AID 708;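 active = at 10 µM dose, initial 340 nm absorbance at least 2 fold that of control wells; inactive = change under 2 fold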;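 also: initial absorbance extrapolated from kinetic A340 decline of NADH oxidation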
# NADH coupling: inhibitors of enzymes used to reach an NAD/NADH endpoint. coupled PK/LDH NADH assays, four targets. IC50, µM (highest dose often 10 µM). 65,000 tested, 0.02% active. AID 774;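 active = single-dose screening hits from any of four coupled enzyme assays that gave an IC50 when retested across doses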;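 also: the DPM-DC format reads NADH fluorescence rather than 340 nm absorbance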
# Autofluor 339: intrinsic fluorescence of library compounds, ex339/em460 – biochemical, MLSMR library, data from DPM-DC assay, artefact control, profiling panel | compound autofluorescence, ex339/em460 nm, NADH buffer; stronger effect = higher value; 1 = no-compound wells, NADH background | fluorescence fold increase at 10 µM | 65,000 tested, 5.5% active;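 active = at 10 µM, mean starting fluorescence two-fold or more over control wells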;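 also: signal is the first read of a kinetic run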
# Spn PMK inh: S. pneumoniae PMK inhibition; purified PMK, PK/LDH-coupled NADH absorbance 340 nm; inhibition, % at 10 µM; 65,000 tested, 0.49% active; AID 539;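 active = top-ranked compounds by inhibition in the single 10 µM screen, taking a fixed number of the strongest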
# Spn DPM-DC inh: blocks S. pneumoniae diphosphomevalonate decarboxylase | calls only at 10 µM | 65,000 tested, 0.49% active | purified DPM-DC, PK/LDH coupled NADH fluorescence;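 active = the 320 compounds with the highest percent inhibition in the single-dose primary screen, excluding strongly autofluorescent ones, cut at about 32% in these data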;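 also: kinetic rate of NADH fluorescence loss reporting ADP formed by the decarboxylase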
# Hits are given with their value; 0 = inactive; - = no result shown; + = active, no number. Shown are actives, neighbours in structure and some others; about 6.3% of the full set was active somewhere.
SMILES,MK inhibit,Abs 340nm,NADH coupling,Autofluor 339,Spn PMK inh,Spn DPM-DC inh
Cc1cc(=O)oc2cc(OCC(O)CN3CCN(c4ccccc4)CC3)ccc12 (stereo not given),0,0,0,3.41,0,0
CCOC(=O)C1CCN(C(=O)CN(c2cccc(OC)c2)S(=O)(=O)c2ccccc2)CC1,0,0,0,0,0,0
CCOc1ccccc1N(C(=O)CNC(=O)c1ccco1)C(C(=O)NC(C)(C)C)c1ccncc1 (stereo not given),0,0,0,0,0,0
CC1(C)CC(=O)C2=C(C1)N(CCN1CCOCC1)C1=C(C(=O)CC(C)(C)C1)C2c1cccc(Cl)c1,-,0,0,4.3,0,-
CCOc1ccccc1NC(=O)CCC(=O)Nc1ccc2nc(N3CCN(C)CC3)cc(C)c2c1,0,0,0,3.8,0,0
O=C(Nc1cccc2ccccc12)c1cnccn1,0,0,0,0,25,0
CN1CCN(CCCNC(=O)Cn2ncc3c4ccccc4n(C)c3c2=O)CC1,0,0,0,0,0,0
COc1cc(OC)cc(-c2nnc(SCC(=O)Nc3cc(C)on3)o2)c1,0,0,0,0,0,0
CC(=O)NCCn1c(SCc2cc(=O)n3cc(Cl)ccc3n2)nc2ccccc2c1=O,0,0,0,2.13,0,+
CC1(C)CC(=O)C(C=NCCN2CCN(C(=O)c3ccccc3)CC2)=C(O)C1,0,0,0,0,0,0
CC(C)Cn1cc(C(=O)NCc2cccs2)c2c3ccccc3n(C)c2c1=O,0,0,0,2.6,0,0
COc1ccc(CN2C(=O)c3cccnc3C2Nc2cc(Cl)ccc2OC)cc1 (stereo not given),83,0,0,0,0,0
CCOC(=O)CC1(C)NC(=O)c2c(C)sc(C(=O)OCC)c2N1 (stereo not given),0,0,0,3.9,0,-
Cc1ccc(S(=O)(=O)c2nc(S(C)(=O)=O)sc2NCC2CCCO2)cc1 (stereo not given),0,0,0,2.1,0,-
CCOC(=O)C1=C(N)N2C(=O)C(C)SC2=C(C(=O)OC)C1c1ccccc1OC (stereo not given),0,0,0,0,0,0
O=C(Nc1ccc2c(c1)C(=O)N(C1CCCCC1)C2=O)C1CCCO1 (stereo not given),0,0,0,2.5,0,-
O=C(NC1CCCC1)c1cnn2c(C(F)(F)F)cc(-c3ccc4c(c3)OCO4)nc12,0,0,0,2.14,0,0
O=C(CSc1nc2ccccc2[nH]1)N1CCCCC1,0,0,0,0,0,0
O=C(NCc1ccco1)c1cc2cc3ccc(Cl)cc3nc2o1,0,0,0,0,0,0
CCOc1ccc2[nH]c(=O)c(CN(CCN3CCOCC3)Cc3nnnn3C(C)(C)CC)cc2c1,0,0,0,2.6,0,0
CC(=O)N1CCc2cc(C(=O)CN3CCCCC3)ccc21,0,0,0,0,0,0
Cc1ccc(-n2nc(C(=O)NCc3ccco3)c3c4ccccc4n(C)c3c2=O)cc1,0,0,0,2.24,0,0
COc1cc2c(cc1OC)-c1cc(N3CCCCCC3)nc(=O)n1CC2,0,0,0,2.47,0,0
OCCNc1ncnc2c1ncn2Cc1ccccc1,0,0,0,0,0,0
Cc1cc(C)n(C(=O)Cc2cn3ccsc3n2)n1,0,0,0,0,0,0
SMILES,MK inhibit,Abs 340nm,NADH coupling,Autofluor 339,Spn PMK inh,Spn DPM-DC inh
Cc1c(-n2cc(C(=O)O)c(=O)c3cc(F)c(N4CCCC4)c(F)c32)c(=O)n(-c2ccccc2)n1C,0,0,0,0,0,0
COc1ccccc1OCC(O)Cn1c(=N)n(CCN2CCCCC2)c2ccccc21 (stereo not given),0,0,0,0,0,0
COc1ccc(-c2cc(C(=O)Nc3cnn(Cc4ccccc4C)c3)no2)cc1OC,0,0,0,2.4,0,0
O=c1[nH]c(CSc2nnc(-c3ccncc3)n2Cc2ccco2)nc2ccccc12,0,0,0,0,0,0
COC(=O)/C(=C1/Oc2cc3c(cc2S1)OCO3)C(F)(F)F,0,0,0,2.23,0,0
CN(C)CCCNc1oc(-c2cccc(Cl)c2)nc1C#N,0,0,0,3.91,0,-
CC(=O)Nc1c(-c2ccc(F)cc2)nc2ccccn12,0,0,0,0,0,-

# High-throughput results deposited in PubChem by SRMLSC.
